Data published in PubChem BioAssay (NCI).
This is part of a sample that, as a whole, favours compounds with a hit. Of some 83,000 tested, about 20% had one in any assay.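 The test compound was applied at a single concentration to cells in 96-well plates for 48 hours, and percent growth was recorded.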 The source made the active and inactive calls. How the source made its calls: active means growth percent below 10; inactive means the rest.

System: OVCAR-5 ovarian
Experiment: NCI-60 one-dose screen, 48 h (100 = growth as untreated, 0 = no growth, -100 = all killed)
Settings: 10 µM unless noted

Row | Structure (SMILES) | growth
1 | CO/C=C/C(=O)c1cc2cnc3c(=N)cc(NC(=O)C(C)C)c([nH]1)c23 | -16.3% (active)
2 | Cc1cc2c(-c3nc4ccccn4c3Nc3cccc4ccccc34)c(O)c(O)cc2c(O)c1-c1c(C)cc2c(-c3nc4ccccn4c3Nc3cccc4ccccc34)c(O)c(O)cc2c1O | 66.8% (inactive)
3 | Cc1cc(N2CCOCC2)nc(N(CCNc2ccnc3cc(Cl)ccc23)Cc2cccs2)n1 | 83.2% (inactive)
4 | CCCCCCCC(=O)SCC/C=C/[C@@H]1CC(=O)NCc2cc(ccn2)C2=N[C@@](C)(CS2)C(=O)N[C@@H](C(C)C)C(=O)O1 | 2.85% (active)
5 | Cc1sc2c(c1C)c(=O)nc1c(-c3nc4ccccc4s3)n[nH]n12 | 110% (inactive)
6 | CC(C)(C)CC(C)(C)Nc1c(-c2c(O)c3ccccc3oc2=O)nc2c(Cl)cc(C(F)(F)F)cn12 | 109% (inactive)
7 | CCOc1cccc(/C=N/NC(=O)c2ccccc2Nc2ccnc(C(F)(F)F)c2)c1O | 13% (inactive)
8 | Cc1cc2c(-c3nc4ccccn4c3NC3CCCCC3)c(O)c(O)cc2c(O)c1-c1c(C)cc2c(-c3nc4ccccn4c3NC3CCCCC3)c(O)c(O)cc2c1O | 33.7% (inactive)
9 | C=CCC(=O)N[C@H](/C=C/C(=O)O)Cc1ccc(-c2cc(Cl)cc(Cl)c2)cc1 | 92% (inactive)
10 | CN1CCN(c2nc(NCCNc3ccnc4cc(Cl)ccc34)c3ccccc3n2)CC1 | 59.9% (inactive)
11 | C[C@@H](C[C@H](CCO)c1cc(C(F)(F)F)cc(C(F)(F)F)c1)c1ccc2ccccc2c1 | 106% (inactive)
12 | C=C1C(=O)O[C@H]2[C@H]1CC/C(Cn1cc(-c3cc(C)c(C)cc3C)nn1)=C\CC[C@@]1(C)O[C@@H]21 | -45.6% (active)
13 | COc1ccc2c(CCCc3ccc(Cl)cc3Cl)c3[n+](cc2c1OC)CCc1cc2c(cc1-3)OCO2 | 28.9% (inactive)
14 | CCN1CCN(c2cc(C)nc(N(CCCNc3ccnc4cc(Cl)ccc34)Cc3ccc4c(c3)OCO4)n2)CC1 | 50.2% (inactive)
15 | O=C1CC(c2ccc(Cl)cc2)c2ncn(-c3cccc(Cl)c3)c2N1 (configuration not stated) | 96% (inactive)
16 | Cc1ccccc1Nc1nc2nonc2nc1Nc1cccc(C)c1C | 98.9% (inactive)

Row | Structure (SMILES) | growth
17 | Fc1ccc(NCc2cn(-c3ccccc3)nc2-c2ccc(OCc3ccccc3)cc2)cc1Cl | 86.6% (inactive)
18 | CCCCCCCC(=O)SCC/C=C/[C@@H]1CC(=O)NCc2cccc(n2)C2=N[C@@](C)(CS2)C(=O)N[C@@H](C(C)C)C(=O)O1 | 6.82% (active)
19 | COC(=O)C1CCc2sc3ncnc(Nc4cn[nH]c4C(=O)Nc4ccc(CN5CCN(C)CC5)cc4)c3c21 (configuration not stated) | -2.74% (active)
20 | C=CC(=O)N(C)[C@H]1C[C@H]2OC(C)(C1OC)n1c3ccccc3c3c4c(c5c6ccccc6n2c5c31)C(=O)NC4 (some centres not stated) | 28.9% (inactive)
21 | Cc1cc(N(CCNc2ccnc3cc(Cl)ccc23)Cc2ccc3c(c2)OCO3)nc(N2CCN(C)CC2)n1 | 97.2% (inactive)
22 | CN1CCN(CCCOc2cccc3nc(Nc4ccc(Cl)c(C(F)(F)F)c4)ccc23)CC1 | 17.9% (inactive)
23 | Nc1c2c(c(O)c3c1=C(CO)C=N3)=NCCS2 | -70.5% (active)
24 | Cc1cc(O)c2c(c1)C1OC(=O)CCCCCN1C1=C2C(=O)c2cccc(OC3CC(O)C(O)C(C)O3)c2C1=O (configuration not stated) | 130% (inactive)
25 | CC1(C=O)NC(=O)NC1=O (configuration not stated) | 101% (inactive)
26 | COc1ccc(Nc2ncccc2NC(=O)c2cn(Cc3cccc(Oc4ccccc4)c3)nn2)cc1 | 105% (inactive)
27 | OCCNC(=S)Nc1ccc(-c2nc(N3C[C@H]4CC[C@@H](C3)O4)c3cccn3n2)cc1 | -4.85% (active)
28 | O=C(c1ccccc1)C(c1ccccc1)N1CCOCC1 (configuration not stated) | 105% (inactive)
29 | NN1C(=O)CSC1=S | 96.8% (inactive)
30 | CC12O[C@H](C[C@@H](OC(=O)CCC(=O)O)[C@H]1O)n1c3ccccc3c3c4c(c5c6ccccc6n2c5c31)C(=O)NC4=O | 69.3% (inactive)
31 | C=C1[C@@H](O)C[C@H]2C(C)(C)C[C@H](Cl)C[C@]2(C)[C@H]1C[C@H](O)[C@H]1CC(=O)NC1=O | -10.8% (active)
32 | COC(=O)[C@H](Cc1ccccc1)NC(=O)[C@@H](OC)[C@@H]1Cc2cc3cc(OC4CC(OC5CC(O)C(O)C(C)O5)C(O)C(C)O4)c(C)c(O)c3c(O)c2C(=O)[C@H]1OC1CC(OC2CC(OC3CC(C)(O)C(O)C(C)O3)C(O)C(C)O2)C(O)C(C)O1 (some centres not stated) | 8.6% (active)
